# In the library only some 8.3% were active in any assay of this set; here they are far more common.
# SW480 rereplic – inducers of DNA re-replication in SW480 colon cancer cells; SW480 DNA re-replication, Hoechst DNA content imaging, 48 h; Potency, µM (titrated, usually from 46.1 µM), for inactives: at the highest dose re-replication activation, usual class: activators; hit rate 1.8% among 340,000; AID 624297; also: potency is read from the fitted curve at half-maximal effect; % of control where 0% means no effect; nearly all actives have a fitted effect of over 55% in size
#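 250 cells/well; 23 nL cpd via pin tool; 48 hr, 37 C, 5% CO2; Hoechst 40 min; imager read of total nuclear intensity, ex 405/em 500-530 nm.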
# Giardia killer – Giardia lamblia killing; Giardia lamblia trophozoite viability; activity change, % at 7.66 µM, hits read low; hit rate 0.15% among 340,000; AID 540267; in the data active = activity change below about -80%; inconclusive = between about -30% and that limit;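 also: parasites exposed to compound for two days anaerobically before the ATP read; % is scaled to controls: 0 for no effect and ±100 for the full control effect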
#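 ATP-content bioluminescence gauges trophozoite survival. Cells (100/well) receive compound and incubate anaerobically for 48 hrs at 37 deg C; detection reagent follows for 15-30 min at room temperature.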
# MCF10A rerep – DNA re-replication induction in MCF 10a cells; MCF 10A DNA re-replication, Hoechst nuclear intensity, 48 h; Potency, µM (highest dose often 46.1 µM), inactives show at the top dose activity, positive = re-replication, hits mostly activators; hit rate 2.9% among 350,000; AID 624296; also: potency is read from the fitted curve at half-maximal effect; % of control where 0% means no effect; nearly all actives have a fitted effect of over 50% in size
# RORg inh – blocks mouse ROR gamma transcriptional activity; AID 2551; P51450; hit rate 5.4% among 310,000; Potency, µM (highest dose often 53.6 µM), for the others: at the top dose activity change, negative = inhibition, usual class: inhibitors; Drosophila S2 Gal4-RORgamma UAS-luciferase reporter, 20 h; also: potency is read from the fitted curve at half-maximal effect; % is scaled to controls: 0 for no effect and ±100 for the full control effect; nearly all actives have a fitted effect of over 60% in size
# Target sequence (P51450 whole entry, looked up, the tested form may be a part): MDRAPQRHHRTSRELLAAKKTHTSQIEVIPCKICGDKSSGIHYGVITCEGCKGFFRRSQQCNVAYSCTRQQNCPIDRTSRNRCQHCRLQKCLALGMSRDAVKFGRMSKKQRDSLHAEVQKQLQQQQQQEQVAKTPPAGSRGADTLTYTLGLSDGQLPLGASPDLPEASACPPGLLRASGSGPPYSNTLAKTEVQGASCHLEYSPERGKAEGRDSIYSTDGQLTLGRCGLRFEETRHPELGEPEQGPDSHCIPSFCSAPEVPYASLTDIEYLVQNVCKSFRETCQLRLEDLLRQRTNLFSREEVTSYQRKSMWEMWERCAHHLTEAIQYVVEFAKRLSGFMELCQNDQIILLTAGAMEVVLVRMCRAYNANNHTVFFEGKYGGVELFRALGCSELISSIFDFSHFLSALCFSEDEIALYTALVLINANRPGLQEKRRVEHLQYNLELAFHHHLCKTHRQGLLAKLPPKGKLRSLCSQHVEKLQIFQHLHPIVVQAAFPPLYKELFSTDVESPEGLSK
#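 Luciferase reporter read in Schneider cells carrying Gal4-RORγ (mouse) and UAS-Photinus luciferase; cells given compound 1 h before 700 uM copper sulfate induction, then incubated 20 h at ambient temperature.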
# BCR signal inh – blocks chronic active B-cell receptor signaling; Potency, µM (doses to about 46.1 µM), inactives show at the highest dose activity change, negative = inhibition, actives largely listed as inhibitors; hit rate 0.05% among 340,000; ABC-DLBCL IkBa-CBG/CBR reporter, luminescence ratio, 4 h; AID 493014; active = well fitted inhibition curve with a large enough effect in the signal ratio, with a control signal flat, not every such curve was filed as active; inconclusive = small, poorly fitted or top-dose-only effect, or effect the other way, or a change in a side signal; the % refers to the signal ratio;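 also: potency is read from the fitted curve at half-maximal effect; plate controls were basal doxycycline-induced cells for no effect and cells given 10 µM MG132 for full effect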
#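 TMD8 ABC-DLBCL cells carrying doxycycline-inducible green luciferase fused to IkappaBalpha plus unfused red luciferase were exposed to compounds (up to 46 uM) for 4 hrs at 37C. Activity came from the overlap-corrected green/red luminescence ratio.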
# VP16 counter – counter-screen for ROR gamma inhibitors: Gal4-VP16 reporter. AID 2546. Drosophila S2 Gal4-VP16 UAS-luciferase, luminescence, 20 h. Potency, µM (top dose mostly 53.6 µM), inactives show at the highest dose activity, negative = inhibition, actives largely listed as inhibitors. hit rate 3.5% among 310,000;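 also: Gal4-VP16 expression switched on by copper sulfate through the metallothionein promoter; potency is read from the fitted curve at half-maximal effect; % is scaled to controls: 0 for no effect and ±100 for the full control effect; nearly all actives have a fitted effect of over 50% in size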
# Active calls of the source: *; ? = inconclusive; · = not tested or not shown; [ ] = remark or other dose. Unless noted, calls follow the shape of the dose curve; as a rule, active = well fitted curve in the direction sought with a large enough effect; inconclusive = small, poorly fitted or top-dose-only effect, or another doubt; inactive = no such curve, though single readings can be large; an effect the other way counts as inactive or inconclusive.
SMILES,SW480 rereplic,Giardia killer,MCF10A rerep,RORg inh,BCR signal inh,VP16 counter
O=C(/C=C/c1ccccc1)c1ccc2c3c(cccc13)CC2,9.4%,-1.3,18.4µM*,12.6µM*,?,15.8µM*
COc1ccc(NS(=O)(=O)c2cc(Br)cc3c2N(C(C)=O)CC3)cc1,6.51µM*,1.2,18.4µM*,17.4%,?,-2.7%
Cn1ncnc1SCc1cn2cccnc2n1,-39.4%,2.6,-3.0%,12.1%,1.0%,-13.4%
O=C(CCCN1CCOCC1)c1ccc2c(c1)OCCO2,2.0%,12.7,?,?,?,?
O=C(N/N=C/c1cccs1)c1cc(-c2ccc3ccccc3c2)n[nH]1,?,-23.5,?,3.16µM*,?,5.01µM*
COc1ccc(N2CC(NC(=O)c3ccc4c(c3)OCO4)CC2=O)cc1 (centres undefined),·,·,·,·,-54.6%,·
CC(C)CC(=O)NC(=S)Nc1nc(-c2cccc3ccccc23)cs1,?,-1.9,?,3.16µM*,11.7%,12.6µM*
O=C1c2ccccc2NC(c2cccc(F)c2)N1Cc1ccccc1 (centres undefined),?,9.8,20.6µM*,-13.4%,1.1%,0.6%
Cc1cc(CC(C)C)n(-c2nc3ccccc3c(=O)n2OCc2ccccc2)n1,3.7%,-8.0,26.6%,1.58µM*,?,?
CC(C)CCNC1=CC(=O)CC(c2ccccc2)C1 (centres undefined),18.4µM*,6.6,?,?,?,4.9%
Cc1cc(C)n(CC(=O)NNC(=O)CC(C)c2ccccc2)n1 (centres undefined),-0.2%,-28.1,10.5%,·,4.1%,·
CC1CN(C(=O)CS(=O)(=O)Cc2ccc(Cl)cc2)CC(C)O1 (centres undefined),-1.1%,8.1,7.2%,12.0%,-2.3%,-10.7%
COc1cccc(C2c3cc4c(cc3OC(C)(N3CCCC3)C2C)OCO4)c1O (centres undefined),18.4µM*,1.1,?,·,·,·
O=C(NCCc1c[nH]c2ccccc12)OCCSS(=O)(=O)O,0.4%,-13.0,-0.2%,0.7%,?,5.6%
Cc1ccc(-c2cnc3cc(C)nn3c2)cc1,-3.5%,?,2.4%,11.2µM*,-0.2%,12.6µM*
CC1CCCC(C)N1C(=O)CN1c2cccc3cccc(c23)S1(=O)=O (centres undefined),-0.2%,-19.2,-0.7%,·,0.9%,·
CCCCNc1c(-c2ccc(-c3ccc(OC)cc3)c(OC)c2)nc2ccccn12,?,-10.4,20.6µM*,·,?,·
COc1ccc(C)cc1NC(=O)Nc1ccc(Br)cn1,-22.3%,-25.8,1.1%,10µM*,?,5.3%
CC(C)(C)OC(=O)CN1c2cccc3cccc(c23)S1(=O)=O,-3.0%,23.5,4.5%,-5.9%,?,-2.1%
O=C(N/N=C/c1cccs1)C(=O)Nc1cccc(Cl)c1,-3.6%,17.6,2.6%,3.16µM*,?,10µM*
C=CCn1c(SCC(C)=O)nc2scc(-c3ccco3)c2c1=O,?,-15.3,?,?,3.7%,?
FC(F)(F)c1cc(Sc2ccccc2)nc(-c2ccccn2)n1,?,-8.6,-0.1%,11.2µM*,?,?
CCOc1ccc(-c2nc3scc(-c4cccs4)c3c(=O)[nH]2)cc1,21.1%,1.0,1.46µM*,9.4%,4.9%,15.0%
Cc1ccc(C(C(=O)NCc2ccc(F)cc2)N(Cc2ccco2)C(=O)c2snc(C(N)=O)c2N)o1 (centres undefined),18.4%,-15.0,16.4µM*,14.0%,9.4%,-2.9%
Cc1cccc(CC(=O)Nc2cccnc2)c1,1.2%,-6.1,-0.2%,21.4%,-14.7%,-0.2%
SMILES,SW480 rereplic,Giardia killer,MCF10A rerep,RORg inh,BCR signal inh,VP16 counter
CCn1c(=O)c(C(=O)NCc2ccccn2)c(O)c2ccccc21,?,-2.6,?,3.16µM*,?,7.08µM*
NC(=O)c1nsc(C(=O)N(c2ccccc2)C(C(=O)NCc2ccc(F)cc2)c2ccc(O)cc2)c1N (centres undefined),?,-1.8,13µM*,-2.2%,-25.8%,-0.7%
Cc1ccc(CSc2nnc(-c3ccncc3)n2C)cc1,-8.9%,-1.7,2.6%,-4.3%,8.0%,-1.8%
CCOc1nc(SCCOc2ccc(C)cc2)nc(N(C)C)n1,-15.0%,-1.4,-16.6%,-36.9%,6.6%,-2.9%
CC(=O)N1CCSc2ccc(S(=O)(=O)NCc3ccc(F)cc3)cc21,?,35.0,7.1%,-12.2%,0.6%,-13.5%
C/C(=N\Nc1ccc(C#N)cc1[N+](=O)[O-])c1ccc(C)o1,-28.2%,7.1,-4.1%,?,20.4%,-3.0%
Cc1ccc(C(=O)CSc2ccc(-c3cccnc3)nn2)cc1,13.5%,17.2,10.4%,112µM*,5.0%,2.51µM*
O/C(=C\c1ccc2ccccc2n1)c1ccc(O)cc1O,-1.9%,?,0.4%,2.82µM*,?,8.91µM*
COc1ccc(C(=S)N2CCOCC2)cc1OC(=O)c1ccc([N+](=O)[O-])cc1,-31.0%,6.3,-14.3%,0.5%,3.0%,5.8%
COCC(=O)Nc1nc2n(n1)C(c1ccc(Cl)cc1)CC(c1ccc(OC)cc1)N2 (centres undefined),-1.6%,6.5,-5.4%,-17.7%,-0.2%,1.5%
CCOC(=O)N1CCN(C(=O)c2cc3ccc(OC)cc3[nH]2)CC1,-10.3%,-4.4,4.9%,11.5%,?,-3.9%
O=C(CNCc1cccnc1)Nc1cc(C(F)(F)F)ccc1N1CCOCC1,-0.7%,-2.2,-1.7%,4.0%,-3.4%,-11.2%
CCCC1=[N+](CC(=O)c2ccc(Br)cc2)CCn2cccc21,-25.2%,35.4,?,4.9%,?,-0.1%
COc1ccc(C(=O)NC(=S)N2CCN(c3ccccc3OC)CC2)cc1OC,18.8%,5.0,7.7%,2.82µM*,-1.2%,5.01µM*
Cc1ccc(NC(=O)COC(=O)CNC(=O)c2cccs2)cc1S(=O)(=O)N1CCOCC1,-6.9%,-9.6,5.2%,·,·,·
O=C(Nc1ccc(N2CCOCC2)c(Cl)c1)c1cccnc1,-2.3%,5.3,-1.1%,12.0%,-7.4%,17.5%
Oc1ccc(-c2nc3ccccc3s2)cc1,-1.5%,-13.4,-0.9%,?,?,?
O=C(N/N=C/c1ccc(OC(=O)c2ccccc2)c([N+](=O)[O-])c1)c1ccc(O)cc1,-5.7%,-0.6,7.8%,8.91µM*,?,?
COc1cc(C(=O)N/N=C(\C)c2ccccn2)cc(OC)c1OC,3.66µM*,-9.1,?,6.7%,?,-6.7%
COCCNC(=O)CSc1nc2ccc(N3CCOCC3)cc2c(=O)n1CCc1ccccc1,-11.2%,16.5,25.7%,3.55µM*,2.5%,?

# Screens (PubChem)
